HCMV antiviral: qHTS Assay for inhibitors of the human cytomegalovirus (HCMV) | HFF cells, HCMV-luciferase reporter, 72 h; active compounds read low | activity change, negative = inhibition, % at 57.5 µM | 4.5% of 410,000 active | AID 1259415, 2018; in the data active means activity change below about -60%; inconclusive means no clear call, values can overlap the other calls; inactive means above about -39%
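Two-dose cell screen: HFF monolayers treated with compounds and infected with luciferase-expressing HCMV at 1 PFU/cell, 72 h at 37C, then lysed for luciferase measurement.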
FMDV inh: High Throughput Screening for Foot and Mouth Disease Virus Antivirals. Potency, µM (titrated, usually from 57.9 µM), without a hit: top-dose activity change, negative = inhibition, actives largely listed as inhibitors. AID 1159524, 2015. FMDV antiviral cell-based qHTS. 1.2% of 410,000 active; calls by dose curve; tested in HEK293T cells; further: read-out not given here; potency means the concentration at half of the fitted maximal effect; nearly all actives have a fitted effect of over 45% in size
MARV entry inh: qHTS for inhibitors of binding or entry into cells for Marburg Virus. 1.8% of 300,000 active. Potency, µM (doses to about 37.8 µM), without a hit: at the top dose activity change, negative = inhibition, most hits filed as inhibitors. AID 540276, 2011. Marburg virus pseudotyped entry inhibition, cell reporter; calls by dose curve; tested in HEK293 cells; further: potency means the concentration at half of the fitted maximal effect
Giardia FBPA inh: qHTS Assay for Inhibitors of Fructose-1,6-bisphosphate Aldolase from Giardia Lamblia; purified Giardia FBPA; Potency, µM (highest dose often 59.6 µM), for the others: at the top dose activity, negative = inhibition, usual class: inhibitors; 0.71% of 290,000 active; AID 2451, 2010; further: potency means the concentration at half of the fitted maximal effect; nearly all actives have a fitted effect of over 55% in size
Target sequence (A8B2U2 whole entry, looked up): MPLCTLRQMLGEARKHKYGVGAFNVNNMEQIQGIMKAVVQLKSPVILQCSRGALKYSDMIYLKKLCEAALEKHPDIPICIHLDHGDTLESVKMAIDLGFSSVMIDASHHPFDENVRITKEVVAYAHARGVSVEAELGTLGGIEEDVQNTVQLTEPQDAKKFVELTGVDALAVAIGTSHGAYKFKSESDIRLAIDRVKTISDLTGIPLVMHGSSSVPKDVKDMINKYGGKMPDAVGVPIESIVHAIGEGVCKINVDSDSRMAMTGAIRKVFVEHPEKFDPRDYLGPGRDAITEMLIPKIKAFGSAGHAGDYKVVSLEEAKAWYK
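Giardia FBPA (40 nM reagent) was preincubated 10 min at RT with compound (up to 57.5 uM final), then substrate plus GAPDH/TPI/NAD/arsenate coupling system with diaphorase/resazurin was added; resorufin fluorescence (525/598 nm) was read after 20 min.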
HCV inh: qHTS Assay for Inhibitors of Hepatitis C Virus (HCV) | Huh7.5.1 HCVcc-Cre infection, luciferase reporter, 44 h | Potency, µM (highest dose often 41.8 µM), for the others: top-dose activity change, negative = inhibition, usual class: inhibitors | 3.4% of 340,000 active | AID 651820, 2012; further: potency means the concentration at half of the fitted maximal effect
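Reporter virus HCVcc-Cre (~0.5 moi) infects cells exposed to compound; seeding density 1,000 cells/well with 4 h settling beforehand. Luminescence, 15 sec read, taken 44 h post-infection following a 15 min RT substrate incubation.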
LASV entry inh: qHTS for Inhibitors of binding or entry into cells for Lassa Virus; Lassa virus pseudotype entry inhibition, cell reporter; Potency, µM (doses to about 37.9 µM), for inactives: at the highest dose activity change, negative = inhibition, usual class: inhibitors; 1.2% of 300,000 active; calls by dose curve; tested in HEK293 cells; further: potency means the concentration at half of the fitted maximal effect; nearly all actives have a fitted effect of over 50% in size
The depositor's hits bear a star; ? = inconclusive; · = no result shown; + = active, no number; ! = a repeat was not active; [ ] = dose if it differs, or a comment. Shown are actives, neighbours in structure and some others; about 8.3% of the full set was active somewhere. Unless noted, the call rests on the fitted dose curve; in most records, active means well fitted curve in the direction sought with a large enough effect; inconclusive means small, poorly fitted or top-dose-only effect, or another doubt; inactive means no such curve, though single readings can be large; an effect the other way counts as inactive or inconclusive. On the % scale 0 is the no-effect control and ±100 the full control effect.

SMILES	HCMV antiviral	FMDV inh	MARV entry inh	Giardia FBPA inh	HCV inh	LASV entry inh
CCOc1ccccc1NC(=O)c1ccc([N+](=O)[O-])cc1	·	·	·	-3%	·	·
CC(C)CC(=O)NC(=S)N1CCN(c2ccc([N+](=O)[O-])cc2Cl)CC1	-67*	-24%	-3%	3%	0%	1%
C[C@]12C[C@@](C)(C=C1C=Cc1ccccc1)C(=O)C[C@H]2c1ccccc1	·	·	3%[14.2 µM]	·	·	·
CN1CCN(c2ncc3nc(-c4ccccc4)c(=O)n(Cc4ccc(F)cc4)c3n2)CC1	·	-9%	·	-1%	·	·
COc1ccc(-n2c(=O)cnc3cnc(OC)nc32)cc1	·	-14%	·	3%	·	·
O=C(Nc1ccc(Cl)c(Cl)c1)Nc1ccc(Br)cc1F	-99*	?	?	-6%	?	?
CC(C)C(NS(C)(=O)=O)c1nnc2n1CCN(Cc1ccc3cccnc3c1)CC2 (stereo not drawn)	·	9%	·	·	·	·
CCCC(=O)N1CCN(c2nc3ccc(Cl)cc3s2)CC1	-20	5%	·	·	11µM*	·
Cn1c(=O)c2c(nc(NCCO)n2CCCc2ccccc2)n(C)c1=O	-3	?	·	-4%	16µM*	·
CCOC(=O)c1ccc(NC(=O)CSc2nnc(CNC(=O)c3ccc(OC)cc3)n2CC)cc1	41	30%	?	·	·	21%[46.1 µM]
CC1Cc2ccccc2N1S(=O)(=O)c1cccc(C(=O)N2CCN(c3ncccn3)CC2)c1 (stereo not drawn)	-98*	?	?	-3%	?	?
O=C(CN1CCC(NC(=O)c2cccc(F)c2)CC1)Nc1ccc(Br)cc1	2	?	9%	14%	10µM*	0%
Cc1nc2ccccc2n1/N=C/c1ccc([N+](=O)[O-])o1	-67*	·	15µM*	·	10µM*	?
CCc1cc(C(=O)N2CCCC(CCC(=O)N3CCN(c4ccccn4)CC3)C2)no1 (stereo not drawn)	?	?	-23%[46.1 µM]	4%	?	-21%
O=S(=O)(NCc1cccc(Br)c1)c1ccc(-c2cc(C(F)(F)F)on2)s1	-7	-19%	·	·	·	17%[46.1 µM]
COc1cccc(CC(=O)Nc2ccc(S(=O)(=O)N3CCCCC3)cc2)c1	-6	15%	10µM*	·	?	?
Cc1cc(N2CCCC2)ccc1NC(=O)COc1cccc(C(F)(F)F)c1	-70*	4%	·	·	13µM*	·
Cc1cccc(S(=O)(=O)N2[C@@H]3c4cccc(=O)n4C[C@H]2[C@H](CO)[C@H]3C(=O)N(C)C)c1	15	·	·	·	·	·
CCN1CCN(C(=O)c2cc(COc3ccc(F)cc3F)on2)[C@@H](C)C1=O	?	-21%	?	-3%	11µM*	?
CCCCC(=O)N1CCc2cc(OC)c(OC)cc2C1COc1ccc(OC)cc1 (stereo not drawn)	-98*	0%	·	·	·	-15%[46.1 µM]
C[C@@]12CCC3c4ccc(OC5C=CC(c6ccccc6)OC5CO)cc4CCC3C1CCC2=O (stereo partly drawn)	·	·	·	-4%[12.9 µM]	·	·
Cc1ccc2cc(CN(Cc3ccc(F)cc3)Cc3nnnn3C3CCCC3)c(=O)[nH]c2c1	25	·	15µM*!	?	14%	-21%
COc1cccc(C#CC2=CC(=O)CC(C)(C)C2)c1	2	-19%	·	·	·	·
CCOc1ccc(C(=O)NCC(c2ccco2)S(=O)(=O)c2cccs2)cc1 (stereo not drawn)	18	9%	·	·	·	15%[46.1 µM]
COc1ccc(CN2C3CCCC2CC(NC(=O)Nc2cccc(C)c2)C3)cc1 (stereo not drawn)	9	-8%	4.6µM*	12%	?	?
SMILES	HCMV antiviral	FMDV inh	MARV entry inh	Giardia FBPA inh	HCV inh	LASV entry inh
Fc1ccc(CNc2nc(-c3cccnc3)nc3ccccc23)cc1	18	-20%	?	7%	11µM*	-1%[46.1 µM]
CC(C)C[C@H]1CNC(=S)N1CC1CCCN1C[C@H](CC(C)C)N1C[C@H](Cc2ccc(O)cc2)N(CC2CCCCC2)C1=S (stereo partly drawn)	-98*	-27%	·	·	10µM*	·
COc1cc(=O)n2c(c1C(=O)NCc1ccco1)CCN(Cc1ccc3nsnc3c1)CC2	·	-15%	·	·	·	·
Cc1ccccc1NC(=O)Cc1nc(COC(=O)c2ccc(S(C)(=O)=O)c([N+](=O)[O-])c2)cs1	·	?	·	·	10µM*	·
Fc1ccc(CNc2nc3c(-c4ccc(F)cc4)nnn3c3ccccc23)cc1	35	-4%	21%[46.1 µM]	·	·	10%[46.1 µM]
COc1cccc(OCc2cc(C(=O)NCc3cnc4ccccn34)no2)c1	?	?	·	·	8.9µM*	·
O=C(Nc1ccc2nc3n(c(=O)c2c1)CCCC3)c1cc([N+](=O)[O-])ccc1F	·	20µM*	7.1µM*	1%	?	3.3µM*
CCc1ccc(NC(=O)Nc2ccccc2OCc2cc(=O)n3ccccc3n2)cc1	62	-15%	·	·	·	-3%[46.1 µM]
c1ccc(C2(CN3CCNC[C@@H]3CC3CCCCC3)CC2)cc1	-11	-28%	·	·	22µM*	·
Cn1c(SCc2cccc([N+](=O)[O-])c2)nc2ccccc2c1=O	?	20µM*	?	·	-25%	-19%
CCCCOc1ccc(Br)cc1CSC(=N)N	-98*	13µM*	?	-12%	2µM*	?
COc1ccccc1CNC(=O)COC(=O)C1=COCCO1	-22	-6%	21%	-8%	19%	-4%
COc1ccc([C@H]2CC(=O)C=C(c3ccc(Oc4ccccc4)cc3)C2)cc1OC	-64*	?	·	·	5.6µM*	·
CC(=O)c1cccc(N/C=C\C(=O)c2ccc(C)cc2)c1	103	-33%	?	-19%	-19%	7.9µM*
CC[C@H](C)[C@H](NC(=O)[C@H](CC(=O)O)NC(=O)[C@H](CC(C)C)NC(=O)[C@H](Cc1cnc[nH]1)NC(=O)[C@H](C)NC(=O)[C@H](Cc1ccccc1)NC(=O)[C@H](Cc1ccc(O)cc1)NC(=O)[C@@H](NC(=O)[C@H](C)NC(=O)[C@H](CCC(=O)O)NC(=O)[C@H](CCC(=O)O)NC(=O)[C@H](CC(=O)O)NC(=O)CCC(=O)O)C(C)C)C(=O)N[C@H](C(=O)N[C@@H](Cc1c[nH]c2ccccc12)C(=O)O)[C@@H](C)CC	·	·	·	-3%	·	·
Clc1ccc(CN2CCCCCCC2)cc1Cl	9	-10%	11%	?	-19%	-6%

From PubChem
